G9a block: G9a (human) methyltransferase inhibition | G9a H3K9 monomethylation, AlphaScreen, 2 h | Potency, µM (top dose mostly 102 µM), without a hit: top-dose activity, negative = inhibition, most hits filed as inhibitors | actives 8.8% (n = 350,000) | AID 504332; further: on the % scale 0 is the no-effect control and ±100 the full control effect; nearly all actives have a fitted effect of over 75% in size
Target sequence (Q96KQ7 913-1193 limits assumed): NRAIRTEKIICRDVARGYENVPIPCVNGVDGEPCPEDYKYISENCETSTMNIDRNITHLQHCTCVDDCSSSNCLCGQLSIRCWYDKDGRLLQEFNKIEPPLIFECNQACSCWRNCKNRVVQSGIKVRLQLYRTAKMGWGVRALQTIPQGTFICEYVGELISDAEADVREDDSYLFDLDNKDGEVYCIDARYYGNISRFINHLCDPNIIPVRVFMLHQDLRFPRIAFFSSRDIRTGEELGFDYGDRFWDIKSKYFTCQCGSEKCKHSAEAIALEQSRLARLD
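Chemiluminescent proximity detection of H3K9 monomethylation, read after 10 min bead incubation in the dark. Reaction: 20 nM G9a, 500 nM biotin-H3K9 peptide, 20 uM SAM cofactor, 2 h, room temperature, following 15 min enzyme-compound preincubation.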
ALOX12 inh: ALOX12 (human) lipoxygenase inhibition. purified 12hLO, xylenol orange hydroperoxide absorbance. Potency, µM (titrated, usually from 108 µM), for inactives: at the highest dose activity change, negative = inhibition, actives largely listed as inhibitors. actives 1.1% (n = 580,000). AID 1671190; further: on the % scale 0 is the no-effect control and ±100 the full control effect
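Purified human 12hLO (150 nM final) in 25 mM Hepes, 0.01% Triton X-100, pH 7.0 was preincubated 15 min at room temperature with compound. Then 40 uM arachidonic acid was added, 30 min. Hydroperoxide was read by Fe-XO absorbance ratio 573/405 nm.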
JMJD2A Tudor inh: blocks the human JMJD2A Tudor domain; O75164; Potency, µM (doses to about 114 µM), for the others: top-dose activity change, negative = inhibition, most hits filed as inhibitors; actives 4.4% (n = 390,000); AlphaScreen JMJD2A-Tudor / H3K4me3 peptide binding; further: on the % scale 0 is the no-effect control and ±100 the full control effect; nearly all actives have a fitted effect of over 50% in size
Sfp inh: inhibitors of Bacillus subtilis Sfp phosphopantetheinyl transferase; Q9F4F7; Biochemical Sfp PPTase activity, qHTS; Potency, µM, inactives show largest response in the series, negative = inhibition, hits mostly inhibitors; actives 3.5% (n = 310,000); AID 1490;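 further: the enzyme is Sfp with the accession as filed and its product quenches rhodamine fluorescence; 0% = enzyme reaction without inhibitor and -100% = no enzyme wells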
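Fluorescence-quenching assay with 15 nM Sfp, 5 uM rhodamine-CoA and 12.5 uM BHQ-2-labelled ybbR peptide in pH 7.6 Hepes/MgCl2 buffer. Enzyme was pre-incubated with compound for 15 min at room temperature. Rate was taken from the 30-min fluorescence change (525/598 nm).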
BAZ2B inh: BAZ2B (human) inhibition | actives 4.4% (n = 360,000) | Q9UIF8 | AID 504333 | Potency, µM (series often up to 114 µM), inactives show at the top dose activity change, negative = inhibition, hits mostly inhibitors | AlphaScreen BAZ2B-H3K14Ac peptide displacement; further: on the % scale 0 is the no-effect control and ±100 the full control effect; nearly all actives have a fitted effect of over 60% in size
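AlphaScreen displacement: compounds (up to 110uM) incubated 30 min at room temperature with a preformed 50 nM BAZ2B/50 nM biotinylated H3K14Ac peptide complex in PBS pH 7.4 with Tween-20. Donor and acceptor beads at 10 ug/mL final added, 20 min light-protected before reading.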
HP1b chromo inh: inhibitors of HP1-beta chromodomain binding to methylated histone tails; actives 0.56% (n = 390,000); AlphaScreen HP1-beta / biotin-H3K9me3 peptide binding; P83916; Potency, µM (series often up to 114 µM), inactives show top-dose activity change, negative = inhibition, actives largely listed as inhibitors; AID 540317; further: nearly all actives have a fitted effect of over 70% in size
Target sequence (P83916 whole entry, looked up): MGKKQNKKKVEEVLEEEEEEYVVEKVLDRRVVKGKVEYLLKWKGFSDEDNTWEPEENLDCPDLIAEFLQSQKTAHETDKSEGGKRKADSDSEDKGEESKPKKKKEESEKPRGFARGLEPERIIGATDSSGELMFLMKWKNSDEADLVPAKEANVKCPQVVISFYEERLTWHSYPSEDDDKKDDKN
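HP1-beta protein (50 nM final) preincubated 30 min at room temperature with biotinylated H3(1-18)K9me3 peptide (50 nM) in PBS pH 7.4, 0.01% Tween-20, then compound added for 30 min. AlphaScreen streptavidin donor/nickel chelate acceptor beads (10 ug/mL final), 30 min dark, luminescence read.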
Starred values were filed as active, the others as inactive; ? = inconclusive; · = no result given; [ ] = remark or other dose. In the library only some 8.7% were active in any assay of this set; here they are far more common. The call rests on the fitted dose curve; in most records, active means well fitted curve in the direction sought with a large enough effect; inconclusive means small, poorly fitted or top-dose-only effect, or another doubt; inactive means no such curve, though single readings can be large; an effect the other way counts as inactive or inconclusive. Potency means the concentration at half of the fitted maximal effect.

SMILES	G9a block	ALOX12 inh	JMJD2A Tudor inh	Sfp inh	BAZ2B inh	HP1b chromo inh
O=C(C[C@@H]1CCNC[C@@H]1Cc1cc(COc2ccccc2)on1)NCc1ccccc1	·	20%[176 µM]	·	·	·	·
C/C(=N\N1C(=O)c2ccccc2NC1c1ccco1)c1ccccc1O (configuration not stated)	-45%	2%	?	18%	71µM*	?
COC(=O)c1ccc(NC(=O)CN2C(=O)CNC2=O)cc1	13µM*	21%	0%	14%	2%	39%
O=C1[C@@H]2C[C@@H](CN2C2CCCC2)Oc2ccccc2N1Cc1ccccc1	·	-11%[176 µM]	·	·	·	·
C(=N\N1CCN(C2c3ccccc3-c3ccccc32)CC1)/c1cccnc1	40%[0.501 µM]	?	56µM*	?	40µM*	?
CCOC(=O)c1c(NC(=O)C2CC(Cl)=CCC2C(=O)O)sc2c1CCCCC2 (configuration not stated)	45µM*	·	?	-12%	50µM*	-6%
O=S(=O)(Nc1nc2ccccc2nc1NC1CC1)c1ccc2c(c1)OCCO2	·	-15%	·	·	·	·
Cc1cc(=O)oc2cc(OCC(=O)OCC(=O)Nc3ccc(OC(F)F)cc3)ccc12	·	14%	·	·	·	·
COc1ccc(/C=C2\SC(=S)N(NC(=O)c3ccncc3)C2=O)cc1OC	·	·	·	-9%	?	·
CN(C)/C=C/c1oc2ccc(O)cc2c1[N+](=O)[O-]	50µM*	-11%	-22%[57.1 µM]	8%	25µM*	-20%
O=C(CN1CC2CC(C1)[C@H]1CCCC(=O)N1C2)N1CCc2ccccc21 (some centres not stated)	·	19%	·	·	·	·
Cc1ccc(NS(=O)(=O)c2cc3c(cc2C)NC(=O)CO3)cc1C	·	·	-15%	·	·	·
CC(=O)c1ccc(N2CCN(C(=O)CCN3C(=S)NC(C)(C)CC3C)CC2)cc1 (configuration not stated)	1%	-21%	-3%	8%	-20%	37%
O=C(N/N=C1/C(=O)c2cccc3cccc1c23)c1ccc(Cl)cc1	?	0%[57.4 µM]	35µM*	45µM*	50µM*	-9%
O=C(NC(=S)NCc1ccc(Cl)cc1Cl)c1ccco1	·	?	18%	·	·	50%
Cc1ccc2ccc(C(Nc3ccccn3)c3ccccc3)c(O)c2n1 (configuration not stated)	14µM*	?	?	11%	?	4%
CCN1CCN(c2cc(C)c3cc(NC(=S)N(C)Cc4ccccc4)ccc3n2)CC1	?	3%	?	7%	-33%	13%
CCCCN1C[C@H](C)[C@@H](CC(=O)NCc2ccccc2)C1=O	45µM*	-2%	-11%	17%	-25%	62%
S=c1[nH]cc(-c2ccccc2)n1-c1cccc(Cl)c1	1.1µM*	5%	56µM*	-9%	-33%	19%
O=C(Nc1ccc(-c2nnc3n2CCCCC3)cc1)c1n[nH]c(=O)c2ccccc12	·	4%	·	·	·	·
COc1ccc(NC(=O)CSc2ccc(-c3cccs3)nn2)cc1	10µM*	-25%	-20%	·	-17%	5%
NC(=S)NNc1cc(Cl)cc(Cl)c1	?	?	35µM*	14µM*	-36%	-19%
CC(NC(=O)/C=C/c1ccco1)c1nc2ccccc2n1Cc1c(Cl)cccc1Cl (configuration not stated)	8%[59 µM]	?	4%	50µM*	8%	-5%
COc1ccc(NS(=O)(=O)c2cc(NC(=O)c3cnc(C)cn3)ccc2N2CCCC2)cc1	-12%[59 µM]	-18%	-26%	3%	-4%	17%
CC1CCCC(C)N1C(=O)c1cc(-c2ccco2)on1 (configuration not stated)	50µM*	-18%	-7%	-2%	0%	24%
SMILES	G9a block	ALOX12 inh	JMJD2A Tudor inh	Sfp inh	BAZ2B inh	HP1b chromo inh
CCc1ccc(C2=NNC(=Nc3cccc(S(=O)(=O)N(C)C)c3)SC2)cc1	1%[59 µM]	-16%	-22%	71µM*	-36%	4%
Cc1ccc(NC(=O)c2c(NC(=O)C(F)(F)F)sc3c2CCCCC3)cc1	?	?	?	·	-29%	?
CCOc1ccc(C2/C(=C(\O)c3ccc4c(c3)OCCO4)C(=O)C(=O)N2Cc2cccnc2)cc1OCC (configuration not stated)	·	-18%	-24%	-13%	50µM*	-8%
O=C(N/N=C/c1c(O)ccc2ccccc12)c1cccnc1	22%	?	50µM*	4%	-12%	49%
Cc1ccc(-c2c(C)n([O-])c3c([n+]2=O)CCCC3)cc1	-16%[59 µM]	2%	56µM*	12%	-8%	2%
CC(C)=CCC/C(C)=C/CC/C(C)=C/CC/C=C(\C)CC/C=C(\C)CCC=C(C)C	5%[12.7 µM]	·	·	-1%	·	·
CC(C)(C)n1nc2c(c1NC(=O)Cc1ccc(F)cc1)CSC2	45µM*	?	-21%	?	7%	27%
CC(CCC(=O)N1CCn2nc(Cc3ccccc3)cc2C1)N1CCCC1 (configuration not stated)	·	46%	·	·	·	·
COc1ccc(NC(=O)c2ccc(CN3C(=O)NC4(CCOCC4)C3=O)cc2)cc1	·	-4%	·	·	·	·
CCOC(=O)/C(C)=C1\NC(C)(C)Cc2ccccc21	2.5µM*	16µM*	22µM*	?	18µM*	25µM*
COc1ccc(C2CC2(C#N)C(=O)Nc2ccc(Cl)cc2Cl)cc1 (configuration not stated)	·	-17%	·	·	·	·
[O-]c1n[n+](-c2ccc(Cl)cc2)cc2ccccc12	35µM*	-42%	14µM*	12%	-10%	4%
COC(=O)C1=C(C)NC(=O)NC1c1ccc(OC)cc1 (configuration not stated)	·	8%	·	·	·	·
CCN(CC)c1ccc(C2C(C(=O)Nc3ccccc3F)=C(C)NC3=C2C(=O)CCC3)cc1 (configuration not stated)	·	-3%	·	·	·	·
CCOC(=O)CN1NC2(CCC(C)CC2)NC1=S (configuration not stated)	25µM*	?	28µM*	35µM*	?	33%
CCCc1csc(N)c1C(=O)OCC	·	7.9µM*	·	·	·	·
CCCSc1nc2sc3c(c2c(=O)[nH]1)CCN(Cc1ccccc1)C3	10µM*	·	-27%[11.4 µM]	-9%	-2%	10%
CCNc1nc(CC)nc2c1oc1ccccc12	-46%[59 µM]	-13%	-19%	3%	?	11%
Cc1ccc(CN2CCCC3(CCC(=O)N(CCc4cnc[nH]4)C3)C2)s1 (configuration not stated)	·	36%	·	·	·	·
Cc1c(C=O)c2ccccn2c1C(=O)c1cccs1	50µM*	-22%	-1%	?	-26%	33%
COC(=O)c1scc(C#N)c1N/N=C(\C#N)S(=O)(=O)c1ccc(Cl)cc1	45µM*	?	?	25%	-37%	-9%
N#CC1=C(SCc2ccccc2)NC(=O)CC1c1ccco1 (configuration not stated)	?	?	-32%	45µM*	·	-1%

Screening data: PubChem, National Center for Advancing Translational Sciences (NCATS)
